# Results filed as inconclusive are left out. A number with no mark means an inactive call. Activity calls are given as the source filed them. Calls come from the whole dose curve; as a rule, active = well fitted inhibition curve with a large enough effect; inconclusive = small, poorly fitted or top-dose-only effect; inactive = flat fitted curve, though single readings scatter.
# What was measured:
# [1] = qHTS profiling for inhibitors of Plasmodium falciparum proliferation (AID 504749); note: nearly all actives have a fitted effect of over 60% in size;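 for activity, negative = inhibition: 0% = DMSO vehicle and full inhibition = artemisinin control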; conditions: P. falciparum in erythrocytes, SYBR Green DNA, 72 h
# Summary of the method: (§1)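 P. falciparum-infected erythrocytes (0.3% parasitemia, 2.5% hematocrit final) were exposed to compounds for 72 h at 37 C in 5% CO2, then lysed with SYBR Green buffer overnight at room temperature; parasite DNA fluorescence was normalized to artemisinin and DMSO controls.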
# 3D7 = assay: as above; conditions: P. falciparum in erythrocytes, SYBR Green DNA, 72 h; series mostly up to 28.7 µM
# Summary of the method: as §1
# 7G8 = assay: as above; conditions: P. falciparum in erythrocytes, SYBR Green DNA, 72 h; series mostly up to 28.7 µM
# Summary of the method: as §1
# [2] = at 28.7 µM (top of the series), parasite line A
# [3] = at 28.7 µM (top of the series), parasite line B
# [4] = at 12.8 µM (top of the series), parasite line A
# Potency is the fitted concentration of half-maximal effect.
compound,measurement,setting,value
c1ccc(C2(N3CCCC3)CCCCC2)cc1,Potency,[1]; parasite line A,12.6 µM (active)
same,Potency,3D7,12.6 µM (active)
same,Potency,7G8,11.2 µM (active)
ClCC1CO1 (stereo not given),"activity, negative = inhibition",[1]; [2],2.63%
same,"activity, negative = inhibition",[1]; [3],-1.12%
same,Potency,3D7,inactive
same,Potency,7G8,inactive
C[C@H]1CCC[C@H](O)CCCCCc2cc(O)cc(O)c2C(=O)O1,"activity, negative = inhibition",[1]; [3],-17.3%
same,Potency,3D7,inactive
same,Potency,7G8,12.6 µM (active)
O=c1[nH]c(=O)n(Cl)c(=O)n1Cl,"activity, negative = inhibition",[1]; [2],-5.08%
same,"activity, negative = inhibition",[1]; [3],11.2%
same,Potency,3D7,inactive
same,Potency,7G8,inactive
CCCN1CCCC2Cc3[nH]ncc3CC21 (stereo not given),"activity, negative = inhibition",[1]; [2],7.25%
same,"activity, negative = inhibition",[1]; [3],13.9%
same,Potency,3D7,inactive
same,Potency,7G8,inactive
COCC(C)N(C(=O)CCl)c1c(C)csc1C (stereo not given),"activity, negative = inhibition",[1]; [2],7.86%
same,"activity, negative = inhibition",[1]; [3],-2.46%
same,Potency,3D7,inactive
same,Potency,7G8,inactive
O=c1c2ccccc2[se]n1-c1ccccc1,Potency,7G8,8.91 µM (active)
CNC1(c2ccccc2Cl)CCCCC1=O (stereo not given),"activity, negative = inhibition",[1]; [2],12.4%
same,Potency,3D7,inactive
same,Potency,7G8,inactive
C[C@@H](Cc1ccccc1)NCCC(c1ccccc1)c1ccccc1,"activity, negative = inhibition",[1]; [4],-17.6%
same,Potency,7G8,4.47 µM (active)
F/C(COc1ccc2c(c1)[nH]c1ccccc12)=C1/CN2CCC1CC2,Potency,[1]; parasite line B,10 µM (active)
same,Potency,7G8,5.01 µM (active)
N#CN,"activity, negative = inhibition",[1]; [2],10.5%
same,"activity, negative = inhibition",[1]; [3],6.79%
same,Potency,3D7,inactive
same,Potency,7G8,inactive
COC1=CC=C2[C@H]3Cc4ccc(OC)c5c4[C@@]2(CCN3C)[C@H]1O5,"activity, negative = inhibition",[1]; [4],-6.15%
same,"activity, negative = inhibition","[1]; at 12.8 µM (top of the series), parasite line B",12.3%
same,Potency,3D7,inactive
same,Potency,7G8,inactive
Clc1ccccc1Cl,"activity, negative = inhibition",[1]; [2],6.5%
same,Potency,3D7,inactive
same,Potency,7G8,inactive
C[N+]1(C)C2CCC1CC(OC(=O)c1c[nH]c3ccccc13)C2 (stereo not given),"activity, negative = inhibition",[1]; [2],3.31%
same,"activity, negative = inhibition",[1]; [3],10.8%
same,Potency,3D7,inactive
same,Potency,7G8,inactive
COc1ccc(OC)c(C(O)C(C)N)c1 (stereo not given),"activity, negative = inhibition",[1]; [2],12.5%
same,"activity, negative = inhibition",[1]; [3],-2.03%
same,Potency,3D7,inactive
same,Potency,7G8,inactive
CCNC(C)Cc1cccc(C(F)(F)F)c1 (stereo not given),"activity, negative = inhibition",[1]; [2],6.39%
same,Potency,3D7,inactive
same,Potency,7G8,inactive
Clc1ccc(Cl)cc1,"activity, negative = inhibition",[1]; [2],7.27%
same,Potency,3D7,inactive
same,Potency,7G8,inactive
CN1c2ccccc2C(NCCCCCCC(=O)O)c2ccc(Cl)cc2S1(=O)=O (stereo not given),"activity, negative = inhibition",[1]; [2],2.2%
same,"activity, negative = inhibition",[1]; [3],-5.71%
same,Potency,3D7,inactive
same,Potency,7G8,inactive
O=P(O)(O)C(Cl)(Cl)P(=O)(O)O,"activity, negative = inhibition",[1]; [2],6.37%
same,"activity, negative = inhibition",[1]; [3],14%
same,Potency,3D7,inactive
same,Potency,7G8,inactive
O=C(OCCN1CCCCC1)C(O)(c1ccccc1)c1ccccc1,"activity, negative = inhibition",[1]; [2],8.26%
same,"activity, negative = inhibition",[1]; [3],-1.95%
same,Potency,3D7,inactive
same,Potency,7G8,inactive
O=[N+]([O-])c1ccccc1,"activity, negative = inhibition",[1]; [2],-4.98%
same,"activity, negative = inhibition",[1]; [3],4.83%
same,Potency,3D7,inactive
same,Potency,7G8,inactive
FC(F)OC(F)(F)C(F)Cl (stereo not given),"activity, negative = inhibition",[1]; [2],10.8%
same,"activity, negative = inhibition",[1]; [3],14%
same,Potency,3D7,inactive
same,Potency,7G8,inactive

# — PubChem BioAssay (NCATS)
